Article PMC4102417

Tested on: murine 3T3 fibroblasts
Experiment: primary screen, percent viability or growth; higher = less effect of the substance
Experimental: Similarly, for measuring the cytotoxicity concentration (CC50) for 3T3 fibroblast cells, cultures were incubated with drugs for 72 hours and developed using Alamar Blue (Alamar Biosciences Inc, Sacramento, CA) as previously described.

SMILES	Mammalian (3T3) cell % growth at 10 uM
COc1cc(O)c2c(c1)C(=O)c1cc(C)cc(O)c1C2=O	96.8%
COc1ccc2c(c1)OCC(Cc1ccc(OC)c(OC)c1)C2=O (centres unmarked)	84.5%
COc1ccc(Cc2nccc3cc(OC)c(OC)cc23)cc1OC.Cl	93.1%
COc1cc(O)c(C(=O)/C=C/c2ccc(O)c(OC)c2)c(OC)c1	10.2%
CCN(CCCCOC(=O)c1ccc(OC)c(OC)c1)C(C)Cc1ccc(OC)cc1 (centres unmarked)	92.3%
CC1OC(OC2C(OC3CCC4(C)C(CCC5(C)C4CC=C4C6CC(C)(C)CCC6(C(=O)O)CCC45C)C3(C)CO)OCC(O)C2O)C(O)C(O)C1O (centres unmarked)	6.8%
CN1CCC(=C2c3ccccc3Sc3ccccc32)CC1	98.5%
C=C1C(=O)O[C@H]2[C@H]1CC/C(C)=C/CC[C@@]1(C)O[C@@H]21	0.7%
Oc1ccc2c(c1)OC[C@]1(O)Cc3cc(O)c(O)cc3[C@H]21	3.6%
COc1ccc2cc1Oc1ccc(cc1)C[C@H]1c3cc(c(OC)cc3CCN1C)Oc1c(OC)c(OC)cc3c1[C@H](C2)N(C)CC3	14.6%
O=c1cc(-c2ccc(O)cc2)oc2cc(O)cc(O)c12	73.6%
CC(=O)Oc1ccc(/C=C/c2cc(OC(C)=O)cc(OC(C)=O)c2)cc1	31.6%
CN(C)C(=S)SSC(=S)N(C)C	0.3%
C[C@@H]1[C@H](O)[C@@H](C)/C=C/C=C/C=C/C=C/C=C/C=C/C=C/[C@H](O[C@@H]2O[C@H](C)[C@@H](O)[C@H](N)[C@@H]2O)C[C@@H]2O[C@](O)(C[C@@H](O)C[C@@H](O)[C@H](O)CC[C@@H](O)C[C@@H](O)CC(=O)O[C@H]1C)C[C@H](O)[C@H]2C(=O)O	89.7%
O=C1C=C2C(=CCOC2O)O1 (centres unmarked)	0.5%
CCc1nc(N)nc(N)c1-c1ccc(Cl)cc1	97.6%

SMILES	Mammalian (3T3) cell % growth at 10 uM
COc1cc([C@@H]2c3cc4c(cc3[C@@H](O[C@@H]3O[C@@H]5CO[C@@H](c6cccs6)O[C@H]5[C@H](O)[C@H]3O)[C@H]3COC(=O)[C@H]23)OCO4)cc(OC)c1O	50.4%
NS(=O)(=O)c1cc(C(=O)O)c(NCc2ccco2)cc1Cl	79.1%
COc1ccc2c(c1)OC/C(=C/c1ccc(OC)c(O)c1)C2=O	8.8%
O=C(O)CC[N+](=O)[O-]	88.6%
O=c1cc(-c2cc(O)c(O)c(O)c2)oc2cc(O)cc(O)c12	100%
COC(=O)CC1C2(C)CC34OC5(C)OC6(C7/C(=C(\OC)C(C)C)C(=O)OC(c8ccoc8)C7(C)C(OC(=O)C(C)C)C(OC)C6(O5)C13C)C(OC)C4(OC)C2OC(C)=O (centres unmarked)	53.4%
Oc1ccc(/C=C\c2cc(O)cc(O)c2)cc1	24.8%
CNCCC=C1c2ccccc2CCc2ccccc21	100%
COC(=O)C1(C)CCCC2(C)c3ccc(C(C)C)cc3C(=O)CC12 (centres unmarked)	91.8%
COc1ccc2c(c1)[nH]c1c(C)nccc12	87.2%
CC1(C)C(=O)C2OC2C2(C)C1CC(O)C1(C)C2CCC2(C)C(c3ccoc3)OC(=O)C3OC321 (centres unmarked)	77.3%
CCN(CC)CCOc1ccc2c(c1)C(=O)c1cc(OCCN(CC)CC)ccc1-2	89%
O=c1cc(-c2ccccc2)oc2cc(O)cc(O)c12	43%
COc1ccc(-c2cc(=O)c3c(O)cc(O)cc3o2)cc1	77.4%
O=C(CCCN1CCC2(CC1)C(=O)NCN2c1ccccc1)c1ccc(F)cc1	94.7%
COC(=O)C1=C(C)NC(C)=C(C(=O)OC)C1c1ccccc1[N+](=O)[O-]	1.7%
